Reference: the supplement of paper PMC6555819

Columns and labels:
Test in all cases: PBM binding z-score (relative to random genomic background probes); higher = stronger binding; sequences stand for … in GC…GCGATTGACAGCGTAGAATGAAGG
[1] = system: FXR:RXRa (NR concentration 270 nM, RXRa partner concentration 90 nM)
Summary of the method: (§1)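 The probes on custom Agilent 4×180K protein-binding microarrays were double-stranded, with 34-nt variable regions bearing direct-repeat seeds, single-nucleotide variants, half-site ablations and random human genomic background sequences. Incubation lasted 1 h with ligand-free nuclear receptor dimers in PBS pH 7.4, 2% milk, 0.02% Triton X-100, 1 mM DTT, 0.2 mg/mL BSA and 0.4 mg/ml salmon testes DNA. Antibodies against each partner (one per run) detected bound dimers, and fluorescence scans were regression-normalized. Binding z-scores take the random background probes as reference.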

[2] = system: LXRa:RXRa (NR concentration 270 nM, RXRa partner concentration 90 nM)
Summary of the method: as §1

[3] = system: LXRa homodimer (NR concentration 270 nM)
Summary of the method: as §1

[4] = system: LXRb:RXRa (NR concentration 270 nM, RXRa partner concentration 90 nM)
Summary of the method: as §1

[5] = system: LXRb homodimer (NR concentration 270 nM)
Summary of the method: as §1

[6] = system: PPARa:RXRa (NR concentration 270 nM, RXRa partner concentration 90 nM)
Summary of the method: as §1

[7] = system: PPARg:RXRa (NR concentration 180 nM, RXRa partner concentration 90 nM)
Summary of the method: as §1

[8] = system: PPARg:RXRa 270nM:90nM, anti-RXR (NR concentration 270 nM, RXRa partner concentration 90 nM)
Summary of the method: as §1

[9] = system: PPARg:RXRa 30nM:10nM, anti-RXR (NR concentration 30 nM, RXRa partner concentration 10 nM)
Summary of the method: as §1

[10] = system: PPARg:RXRa 90nM:30nM, anti-RXR (NR concentration 90 nM, RXRa partner concentration 30 nM)
Summary of the method: as §1

[11] = system: PPARg:RXRa DBDmut IVT, anti-RXR (DBD mutation: RXRa K156A/R161A, NR concentration 270 nM, RXRa partner concentration 90 nM)
Summary of the method: as §1

[12] = system: PPARg:RXRa IVT, anti-PPARg (NR concentration 270 nM, RXRa partner concentration 90 nM)
Summary of the method: as §1

[13] = system: PPARg DBDmut:RXRa IVT, anti-PPARg (DBD mutation: PPARg1 K132A/R137A, NR concentration 270 nM, RXRa partner concentration 90 nM)
Summary of the method: as §1

[14] = system: PPARg DBDmut IVT, anti-PPARg (DBD mutation: PPARg1 K132A/R137A, NR concentration 270 nM)
Summary of the method: as §1

[15] = system: PPARg homodimer (NR concentration 180 nM)
Summary of the method: as §1

[16] = system: PXR:RXRa (NR concentration 270 nM, RXRa partner concentration 90 nM)
Summary of the method: as §1

[17] = system: PXR homodimer (NR concentration 270 nM)
Summary of the method: as §1

[18] = system: RARa:RXR (NR concentration 270 nM, RXRa partner concentration 90 nM)
Summary of the method: as §1

[19] = system: RARa homodimer (NR concentration 270 nM)
Summary of the method: as §1

[20] = system: RARb:RXRa (NR concentration 270 nM, RXRa partner concentration 90 nM)
Summary of the method: as §1

Sequence	PBM binding z-score [1]	PBM binding z-score [2]	PBM binding z-score [3]	PBM binding z-score [4]	PBM binding z-score [5]	PBM binding z-score [6]	PBM binding z-score [7]	PBM binding z-score [8]	PBM binding z-score [9]	PBM binding z-score [10]	PBM binding z-score [11]	PBM binding z-score [12]	PBM binding z-score [13]	PBM binding z-score [14]	PBM binding z-score [15]	PBM binding z-score [16]	PBM binding z-score [17]	PBM binding z-score [18]	PBM binding z-score [19]	PBM binding z-score [20]
AGAATGTGGTTATACGTAGATCAGGGAAGAAAGT	0.107	0.271	0.177	0.318	-0.0614	0.259	0.647	0.356	0.568	0.428	-0.104	0.38	1.04	0.755	0.355	0.214	0.82	0.282	0.734	0.0601
TCTTGTAGATCAAGGAGGTTAAGAAAGCCTGAGT	0.502	0.513	-0.308	0.459	-0.443	1.27	-0.429	1.44	2.7	1.77	1.66	0.772	0.58	0.0101	0.474	0.734	0.408	0.789	-0.0638	0.468
AGTCAAAGTTGACTAGGTAACGTAAGATTCAGCT	-0.527	-0.187	-0.527	-0.137	-0.608	1.41	2.01	2.7	0.453	1.91	1.93	2.8	0.549	0.744	-0.383	-0.11	-0.595	0.0496	-0.0612	1.13
TCAGACAGTTGAAGGTAACTCAGGTACGCAGTCG	0.761	1.54	0.0812	0.579	-0.363	1	0.579	2.27	3.99	3.4	2.22	0.0381	-0.122	-0.183	0.684	0.701	0.165	0.843	-0.196	0.547
ATCGAAAGGTCGTGAGGTGAGTATGCAGAAAGGC	5.14	4.02	0.302	2.91	0.303	5.19	3.67	4.56	1.24	3.19	0.289	2.19	1.46	1.35	1.5	2.98	-0.0975	4.43	0.592	4.01
GCAGACAGATGAAACGCAGGTAACTCAGGGTGGC	-0.734	-0.704	-0.594	-0.986	-1.14	-0.624	0.616	-0.641	-0.438	-0.564	-0.362	-0.767	-1.03	-0.761	-1.19	-0.681	-0.52	-0.161	-0.884	-1.1
CCTAGCTGGCCAATCTGGGTCACTCAAGGCTTGA	0.656	0.35	-0.714	0.665	-1.32	2.6	1.43	1.89	-0.389	1.26	3.93	4.25	-0.85	-1.11	-0.162	0.708	-0.934	1.02	-1.02	1.09
AGTCTAAGTTCAGGACGAGGTAACGTAAAGCACG	1.61	1.56	0.288	0.821	-0.194	1.82	0.831	0.749	0.345	0.385	-0.507	0.167	0.154	0.579	1.1	2.21	1.18	1.79	0.351	2.95
CGTCCAAGATCATAGGAGGTCAGTGAAGACAGAT	1.56	2.77	1.2	2.26	0.134	2.69	0.898	0.559	0.251	0.198	0.389	1.23	0.673	0.577	1.4	2.93	0.844	2.62	0.513	2.25
CGTCCAAGGTCAGAGAGGACAGTGAATGCCGAGT	4.64	3.42	0.241	2.28	-0.021	3.85	2.24	2.75	0.355	1.59	2.32	2.3	-0.223	-1.03	2.09	3.22	4.69	2.69	0.425	4.64
CCTAGTTGGTCAGGAGGTCAGACACCGGATATGA	2.18	2.3	0.868	2.16	0.128	3.04	2.05	2.35	0.691	1.69	1.06	2.24	0.271	0.265	2.85	2.7	0.934	3.13	1.66	2.92
GACACAGGGTCAAGGCCAGAGTACGCGTATTGAT	6.96	4.02	-0.483	3.38	-0.662	5.47	5.53	5.57	1.65	4.01	2.25	3.61	0.42	-0.363	1.5	3.91	0.315	4.77	0.257	4.41
CCTATTGGGCCATCAGGTCATTGATATCAACGTT	1.84	1.28	1.09	1.42	-0.199	2.25	1.29	2.49	0.897	1.88	3.63	3.39	0.758	0.0799	1.42	1.84	0.775	2	0.136	2.25
TCTTGTAGATCAAAGGTTAAGAAGGCCGAAGCCT	1.58	2.1	-0.0136	1.83	-0.281	4.6	8.22	8.32	9.13	9.04	2.13	4.06	0.462	0.582	0.29	2.19	0.104	3.33	-0.0225	1.98
TCTCGGAGGACACGAAGGTCAGAGCATTCCAGAG	1.29	0.948	0.206	0.97	-0.998	1.88	0.742	1.63	2.05	1.74	1.39	1.39	-0.898	-1.01	0.93	1.74	0.89	1.61	0.282	3.07
ATCTCTACGTAAAAGTTCAGTGAATCCCGAGGAT	0.535	1.12	1.27	0.881	1.33	0.835	0.595	1.55	0.654	1.25	-0.177	0.157	1.69	2.47	0.954	1.69	1.8	0.802	1.16	2.35
TCATATAGGTAAAAGGTGAAAGTGGGTGTGGTAA	2.2	2.19	0.716	2.45	0.97	5.49	9.05	8.74	8.47	9.1	5.36	5.24	0.898	1.26	2.63	2.31	1.28	3.5	2.39	2.22
TCAGACAGGTGAAGGTAACTCTGGTACGCAGTCG	0.419	2.39	-0.038	1.46	-0.229	1.23	0.517	2.02	3.66	2.66	2.58	0.996	0.246	-0.784	0.246	0.678	0.0805	0.872	0.122	1.07
GCAGACAGGTGTAACGCAGGTAACTCAGGGTGGC	-0.697	-0.644	-1.09	-0.823	-1.61	-0.721	0.351	-0.525	-0.773	-0.582	-0.561	-0.366	-0.91	-1.52	-1.12	-0.578	-1.01	-0.502	-1.69	-0.603
TAGCCTAGATCATGCGGGCCAGTATAGTGTCGGC	-2.92	-1.33	-1.04	-1.36	-0.772	-0.834	0.0405	-0.522	-0.938	-0.742	0.553	0.672	-0.852	-1.76	-1.53	-1.41	-1.04	-1.57	-0.691	-1.2
TCATATAGGTAAACAGTTGAAAGTCCGTAAGTTA	1.56	1.2	0.508	1.15	0.267	1.76	1.53	2.91	3.95	3.49	4.45	3.32	1.41	0.905	1.35	1.03	0.634	1.35	1.47	0.681
CTACCAAGGTGAACAAGGTCGCTGATTACTATTC	1.1	1.05	-0.405	1.37	-0.68	2.38	1.17	1.36	-0.0103	0.78	2.41	2.81	0.217	0.423	0.663	1.7	0.349	1.89	-0.144	2.17
CGTCAAAGTTCAAAGTAACGTAACAGAAAGCAGC	6.87	6.57	4.32	4.01	2.75	4.91	4.43	5.36	2.18	4.17	0.465	1.58	1.23	1.35	3.3	4.68	3.73	3.43	1.73	4.9
TGATTGAGGTTATAAGATCAGGGAACGTTGCAAA	1.58	1.48	-0.174	1.21	-0.195	2.46	0.965	1.78	0.689	1.56	0.431	1.59	0.391	0.349	0.564	0.896	-0.0809	1.5	0.232	1.19
GCTATTAGTTGAAAGGGCAACCAAATGATTCTCG	0.334	0.735	0.214	0.946	-0.0517	2.45	2.73	4.6	2.34	4.39	0.461	1.15	0.444	0.602	0.903	0.803	0.104	1.48	0.766	2.13
CATACAGGGTCAGCTAGGGCAGAGTAGGGACGGC	4.71	3.1	-0.0929	2.23	0.47	4.21	3.23	3.05	0.549	1.75	1.09	2.7	1.4	-0.307	2.1	2.54	0.343	3.11	0.618	4.28
AATACAGGGTTACTAGGCCAGAGTAGGTACGAAT	0.737	1.26	0.201	1.17	0.122	3.39	4.79	4.22	1.52	3.29	2.82	4.59	1.84	1.12	1.19	0.457	0.173	0.852	0.718	1.38
CGAACAAGGTCAGAACAGGACAGTGAAGGATGAT	4.33	3.42	0.289	2.42	0.289	3.91	3.09	3.2	1.12	1.95	2.79	3.05	0.722	0.826	1.5	3.22	0.399	2.47	0.0836	4.31
